A selection: hits, their analogues and other compounds. The true share with any hit is near 6.5%.
Marburg entry inh = blocks Marburg virus binding to or entry into cells. Potency, µM (series often up to 37.8 µM), for the others: at the top dose activity change, negative = inhibition, usual class: inhibitors. Marburg virus pseudotyped entry inhibition, cell reporter. 300,000 compounds, 1.8% hits; calls by dose curve; tested in HEK293 cells; further: potency means the concentration at half of the fitted maximal effect
FMDV antiviral = foot and mouth disease virus antiviral activity; FMDV antiviral cell-based qHTS; Potency, µM (series often up to 57.9 µM), for the others: top-dose activity change, negative = inhibition, actives largely listed as inhibitors; 410,000 compounds, 1.2% hits; AID 1159524; calls by dose curve; tested in HEK293T cells; further: read-out not given here; potency means the concentration at half of the fitted maximal effect; nearly all actives have a fitted effect of over 45% in size
VACV Venus inh = vaccinia inhibition (Venus reporter). Vaccinia virus Venus reporter expression, fluorescence. Potency, µM (top dose mostly 36.5 µM), without a hit: at the top dose activity change, negative = inhibition, usual class: inhibitors. 330,000 compounds, 0.46% hits. AID 720580; calls by dose curve; tested in A549 cells; further: potency means the concentration at half of the fitted maximal effect; nearly all actives have a fitted effect of over 30% in size
VACV mCherry inh = inhibitors of vaccinia virus infection (mCherry reporter signal). Vaccinia virus mCherry reporter infection, fluorescence. Potency, µM (doses to about 36.5 µM), inactives show at the highest dose activity change, negative = inhibition, actives largely listed as inhibitors. 310,000 compounds, 0.63% hits. AID 720579; calls by dose curve; tested in A549 cells; further: potency means the concentration at half of the fitted maximal effect; nearly all actives have a fitted effect of over 35% in size
HCMV inh = human cytomegalovirus inhibition; HFF cells, HCMV-luciferase reporter, 72 h; stronger effect = lower value; activity change, negative = inhibition, % at 57.5 µM; 410,000 compounds, 4.5% hits; in the data active means activity change below about -60%; inconclusive means no clear call, values can overlap the other calls; inactive means above about -39%
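Steps: HFFs plated, 16 h 37C; compounds added; HCMV-luciferase added to MOI 1 PFU/cell; 72 h 37C; OneGlo reagent, 5 min room temperature; luminescence read, normalized to controls.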
Lassa entry inh = blocks Lassa virus binding to or entry into cells | Lassa virus pseudotype entry inhibition, cell reporter | Potency, µM (titrated, usually from 37.9 µM), for the others: at the top dose activity change, negative = inhibition, usual class: inhibitors | 300,000 compounds, 1.2% hits; calls by dose curve; tested in HEK293 cells; further: potency means the concentration at half of the fitted maximal effect; nearly all actives have a fitted effect of over 50% in size
The depositor's hits bear a star; i = inactive; ? = inconclusive; . = no result given; ! = not active in a repeat; [ ] = another dose, or the depositor's remark. On the % scale 0 is the no-effect control and ±100 the full control effect.

SMILES	Marburg entry inh	FMDV antiviral	VACV Venus inh	VACV mCherry inh	HCMV inh	Lassa entry inh
Cc1sc2ncnc(N3CCC(C(=O)Nc4nc(-c5ccc(F)cc5)cs4)CC3)c2c1C	?	0%	2%	i	-65*	?
CC1=C(C(=O)N(C)C)CC(CC(=O)NC(c2ccccc2)c2ccccc2)C(=O)N1Cc1ccc(C(C)(C)C)cc1 (stereo not given)	.	-11%	?	-13%	31	.
CC(=O)N1CCc2cc(Br)cc(S(=O)(=O)CCC(=O)N3CCN(c4ccccc4Cl)CC3)c21	-12%[46.1 µM]	0%	-14%	-7%	10	-10%[46.1 µM]
CCc1ccc(-c2nc(CN3CCC(C(=O)NCCN(CC)c4ccccc4)CC3)c(C)o2)cc1	-8%	?	-16%	-20%	-32	8%
CCCCOC(=O)/C=C\C(=O)OCCCC	.	-32%	0%	17%	0	.
COCc1cc(=O)[nH]c(Nc2nc3ccccc3o2)n1	?	-13%	-25%	-25%	16	?
Cc1ccc(C(=O)OCn2ncc(Cl)c(Cl)c2=O)cc1	15µM*	16µM*	.	.	-102*	23µM*
COc1ccc(CCNC(=O)Cc2c(C)c3c(cc(C)c4c(C)coc43)oc2=O)cc1OC	0%[46.1 µM]	6%	-6%	-9%	?	-1%[46.1 µM]
CN(C)c1nc(OCCNC(=O)COc2ccc(Cl)cc2Cl)nc(N(C)C)n1	-1%	?	.	.	10	5%
S=C(NCc1ccc(Cl)cc1)NC1CCN(Cc2ccccc2)CC1	6.3µM*	-25%	?	-12%	-89*	?
O=C(Nc1cc(S(=O)(=O)N2CCCCC2)ccc1Cl)c1ccccc1NS(=O)(=O)c1ccc(F)cc1	?	-3%	?	?	.	3.5µM*
COc1cc(/C=C/C(=O)NC(=O)c2ccccc2O)ccc1OC(C)=O	.	35%	?	5.6µM*	16	.
COc1ccc(-n2nc3c(N4CCC(C(=O)NCCc5ccccc5)CC4)nnc(C)c3c2C)cc1	.	-23%	?	?	2	-5%[46.1 µM]
Cc1ccc(NS(=O)(=O)c2ccc3c(c2)NC(=O)CCS3)cc1F	4%[46.1 µM]	0%	-19%	?	-35	23%[46.1 µM]
CCOC(=O)c1c(C)[nH]c(C)c1S(=O)(=O)NCCN1CCN(c2cc(Cl)ccc2C)CC1	.	7%	.	.	-72*	.
CC(=O)OC1CC2C(C)(C)C(=O)C=C[C@]2(C)C2CC[C@]3(C)C(=CC(=O)OC3c3ccoc3)[C@]12C (stereo not given in full)	.	25µM*	?	-24%	.	.
Cn1nc(CC(=O)Nc2cccc3ncccc23)c2ccccc2c1=O	?	?	?	?	-67*	?
CCc1ccc(C2=CC(c3cccc(Br)c3)n3nnnc3N2)cc1 (stereo not given)	.	0%	-12%	-20%	-66*	-2%[46.1 µM]
Cc1c(Cl)cccc1-c1ccc(CNCCSc2nnnn2-c2ccccc2)o1	-2%[46.1 µM]	?	-4%	-9%	10	5%[46.1 µM]
OC(CN1C2=NCCN2c2ccccc21)c1ccc2c(c1)OCO2 (stereo not given)	?	12%	11µM*	-26%[1.46 µM]	8	?
O=C(O)[C@H]1[C@H](CO)[C@H]2Cn3c(cccc3=O)[C@@H]1N2S(=O)(=O)c1ccccc1F	.	.	.	.	32	.
CC(=O)N/C(=N\c1nc(C)cc(C)n1)Nc1ccc(NC(C)=O)cc1	-20%[46.1 µM]	.	.	.	.	.
Cc1sc2nc(CSc3ccccc3)nc(N3CCN(C)CC3)c2c1C	?	?	-29%	1%	?	?
COc1ccc(CCNC(=O)CCSCc2ccccc2Cl)cc1OC	.	-18%	-10%	-16%	2	30%[46.1 µM]
N#Cc1ccc(NS(=O)(=O)c2ccc(-c3cnc(C4CC4)o3)cc2)cc1	.	39%	-9%	-10%	-7	?
SMILES	Marburg entry inh	FMDV antiviral	VACV Venus inh	VACV mCherry inh	HCMV inh	Lassa entry inh
COc1cc(C2c3c(-c4ccccc4)n[nH]c3C(=O)N2c2ccccc2)ccc1O (stereo not given)	-2%	?	.	.	21	-29%
CCN(c1ccccc1)S(=O)(=O)c1ccc(C(=O)Nc2nnc(-c3ccco3)o2)cc1	.	?	.	.	-77*	.
Cc1ccc(C)n1-c1c(C(=O)NCC(C)c2ccccc2)sc2ncccc12 (stereo not given)	.	0%	-18%	-13%	10	2%[46.1 µM]
Nc1ncc([N+](=O)[O-])c(N2CCCCCC2)n1	5%[46.1 µM]	-8%	0%	i	-75*	-3%[46.1 µM]
Cc1cc(C)nc(Nc2cccc(Cl)c2)n1	.	27%	.	.	-16	.
CCC[C@H]1NC(=O)[C@H](C)N(C)C(=O)C(C)(C)C(=O)C(C)NC(=O)[C@H](Cc2ccc(OC)cc2)N(C)C(=O)[C@H](C(C)C)N(C)C(=O)CNC(=O)[C@H](CC(C)C)N(C)C(=O)CNC(=O)[C@H]([C@@H](C)CC)OC(=O)[C@H]1C (stereo not given in full)	.	0%	0.32µM*	?	.	.
c1ccc(CNc2nc(NCc3ccccc3)c3sccc3n2)cc1	.	0%	-29%	-6%	-80*	.
Cc1nc(-c2ccccc2)sc1C(=O)/C=C/c1ccc(Cl)cc1	7%[46.1 µM]	25µM*	-5%	.	-18	-8%
CCOC(=O)N1CCC(NC(=O)CCc2c(C)nc3c(c(C)nn3C(C)(C)C)c2C)CC1	?	?	.	.	-73*	?
C=CCn1cc(C(=O)NCCCOCC)c(=O)c2cc(S(=O)(=O)N(CC)CC)ccc21	-4%	7%	.	.	-17	6.5µM*
O=C(COC(=O)c1ccc[nH]c1=O)Nc1ccc(N2CCCCC2)cc1	.	2.5µM*	.	.	-75*	.
CCCCOCC1CN(CCCC)S(=O)(=O)c2c(Oc3ccc(SC)c(C)c3)cccc2O1 (stereo not given)	.	.	.	.	-8	-16%[46.1 µM]
CCCCCCCCCC(=O)NC(CN1CCOCC1)[C@H](O)c1ccccc1 (stereo not given in full)	16µM*	.	.	.	.	?
CCCC(=O)N1CCN(c2ccc(NC(=O)c3cc4ccccc4o3)cc2)CC1	?	25µM*	-16%	.	-7	-18%
Cc1cc(N2CCCCC2)n2ncc(-c3ccccc3)c2n1	?	?	-19%	-8%	-25	4.5µM*
CSc1cccc(NS(=O)(=O)c2ccc3[nH]cc(C(=O)N4CCCC4)c(=O)c3c2)c1	11%[46.1 µM]	1%	-4%	-11%	6	6%[46.1 µM]
Cc1nn(-c2ccccc2)c(N2CCCC2)c1/C=N/NC(=O)c1cccc(S(=O)(=O)Nc2ccc(Cl)cc2)c1	?	-4%	?	-13%	-16	?
CCCCOc1ccc(C(=O)N(Cc2ccc(N(C)C)cc2)Cc2ccco2)cc1	-18%[46.1 µM]	-8%	-12%	-10%	5	?
COc1ccc2cc3c(N)nn(C(=O)c4ccc(F)cc4)c3nc2c1	.	-24%	.	.	-87*	.
C[C@H]1O[C@@H](O[C@H]2[C@@H](O)C[C@@H](O[C@H]3[C@@H](O)C[C@H](O[C@H]4CC[C@@]5(C)[C@H](CC[C@@H]6[C@@H]5CC[C@]5(C)[C@@H](C7=CC(=O)OC7)CC[C@]65O)C4)O[C@@H]3C)O[C@@H]2C)C[C@H](O)[C@@H]1O	.	.	0.025µM*	13µM*	.	.
Cc1ncc2c(c1CNS(=O)(=O)N(C)C)CCN(C(=O)c1c(F)cccc1F)C2	.	-5%	13%	-4%	.	.
